In the library only some 12% were active in any assay of this set; here they are far more common.
BAZ2B inh = blocks human BAZ2B. Q9UIF8. 360,000 compounds, 4.4% hits. AID 504333. Potency, µM (doses to about 114 µM), without a hit: top-dose activity change, negative = inhibition, usual class: inhibitors. AlphaScreen BAZ2B-H3K14Ac peptide displacement; note: % is set by controls: 0 for no effect and ±100 for the full control effect; nearly all actives have a fitted effect of over 60% in size
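Complex of BAZ2B and biotin-H3K14Ac (50 nM apiece) forms over 30 min at RT, then faces library compounds up to 110 uM for another 30 min; AlphaScreen beads added, 20 min dark incubation, luminescence read.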
Sfp inh = Sfp phosphopantetheinyl transferase inhibition; 310,000 compounds, 3.5% hits; Q9F4F7; Potency, µM, without a hit: largest response in the series, negative = inhibition, hits mostly inhibitors; Biochemical Sfp PPTase activity, qHTS;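 note: the enzyme is Sfp with the accession as filed and its product quenches rhodamine fluorescence; 0% = enzyme reaction without inhibitor and -100% = no enzyme wells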
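Fluorescence-quenching assay: 15 nM Sfp-PPTase preincubated 15 min at room temperature with compound, then 5 uM rhodamine-CoA and 12.5 uM BHQ-2-labelled YbbR peptide added. Fluorescence (ex 525/em 598 nm) read at start and after 30 min; difference gives rate.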
L3MBTL1 inh = blocks human L3MBTL1. Q9Y468. AlphaScreen L3MBTL1–H3K9me1 peptide binding. Potency, µM (series often up to 57.1 µM), for inactives: at the top dose activity, negative = inhibition, actives largely listed as inhibitors. 230,000 compounds, 0.66% hits; note: % is set by controls: 0 for no effect and ±100 for the full control effect; nearly all actives have a fitted effect of over 60% in size
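Read-out is AlphaScreen signal from streptavidin donor and nickel chelate acceptor beads (10 ug/mL final each) bridging L3MBTL1 (50 nM) and biotinylated K9-monomethylated H3(1-15) peptide (75 nM), after 30 min compound exposure at room temperature.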
G9a block = blocks human histone lysine methyltransferase G9a; Q96KQ7; G9a H3K9 monomethylation, AlphaScreen, 2 h; Potency, µM (series often up to 102 µM), without a hit: at the top dose activity, negative = inhibition, actives largely listed as inhibitors; 350,000 compounds, 8.8% hits; note: % is set by controls: 0 for no effect and ±100 for the full control effect; nearly all actives have a fitted effect of over 75% in size
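Enzyme 20 nM + cpd, 15 min RT; add b-H3K9 pep 500 nM / SAM 20 uM; 2 h RT; anti-H3K9me1 Ab 0.5 ug/mL + SA donor / anti-rabbit acceptor beads 20 ug/mL each, 10 min; AlphaScreen read.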
HP1b binding inh = blocks HP1-beta chromodomain binding to methylated histone tails; P83916; AlphaScreen HP1-beta / biotin-H3K9me3 peptide binding; Potency, µM (titrated, usually from 114 µM), for inactives: at the top dose activity change, negative = inhibition, hits mostly inhibitors; 390,000 compounds, 0.56% hits; AID 540317; note: nearly all actives have a fitted effect of over 70% in size
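AlphaScreen: HP1-beta (50 nM) preformed 30 min with biotin-H3(1-18)K9me3 peptide (50 nM) in PBS pH 7.4, 0.01% Tween-20. Compound added for 30 min at RT, then streptavidin donor/nickel chelate acceptor beads (10 ug/mL) for 30 min.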
JMJD2A Tudor inh = blocks the human JMJD2A Tudor domain; O75164; AID 504339; Potency, µM (top dose mostly 114 µM), for inactives: at the highest dose activity change, negative = inhibition, most hits filed as inhibitors; 390,000 compounds, 4.4% hits; AlphaScreen JMJD2A-Tudor / H3K4me3 peptide binding; note: % is set by controls: 0 for no effect and ±100 for the full control effect; nearly all actives have a fitted effect of over 50% in size
Target sequence (O75164 whole entry, looked up, the tested form may be a part): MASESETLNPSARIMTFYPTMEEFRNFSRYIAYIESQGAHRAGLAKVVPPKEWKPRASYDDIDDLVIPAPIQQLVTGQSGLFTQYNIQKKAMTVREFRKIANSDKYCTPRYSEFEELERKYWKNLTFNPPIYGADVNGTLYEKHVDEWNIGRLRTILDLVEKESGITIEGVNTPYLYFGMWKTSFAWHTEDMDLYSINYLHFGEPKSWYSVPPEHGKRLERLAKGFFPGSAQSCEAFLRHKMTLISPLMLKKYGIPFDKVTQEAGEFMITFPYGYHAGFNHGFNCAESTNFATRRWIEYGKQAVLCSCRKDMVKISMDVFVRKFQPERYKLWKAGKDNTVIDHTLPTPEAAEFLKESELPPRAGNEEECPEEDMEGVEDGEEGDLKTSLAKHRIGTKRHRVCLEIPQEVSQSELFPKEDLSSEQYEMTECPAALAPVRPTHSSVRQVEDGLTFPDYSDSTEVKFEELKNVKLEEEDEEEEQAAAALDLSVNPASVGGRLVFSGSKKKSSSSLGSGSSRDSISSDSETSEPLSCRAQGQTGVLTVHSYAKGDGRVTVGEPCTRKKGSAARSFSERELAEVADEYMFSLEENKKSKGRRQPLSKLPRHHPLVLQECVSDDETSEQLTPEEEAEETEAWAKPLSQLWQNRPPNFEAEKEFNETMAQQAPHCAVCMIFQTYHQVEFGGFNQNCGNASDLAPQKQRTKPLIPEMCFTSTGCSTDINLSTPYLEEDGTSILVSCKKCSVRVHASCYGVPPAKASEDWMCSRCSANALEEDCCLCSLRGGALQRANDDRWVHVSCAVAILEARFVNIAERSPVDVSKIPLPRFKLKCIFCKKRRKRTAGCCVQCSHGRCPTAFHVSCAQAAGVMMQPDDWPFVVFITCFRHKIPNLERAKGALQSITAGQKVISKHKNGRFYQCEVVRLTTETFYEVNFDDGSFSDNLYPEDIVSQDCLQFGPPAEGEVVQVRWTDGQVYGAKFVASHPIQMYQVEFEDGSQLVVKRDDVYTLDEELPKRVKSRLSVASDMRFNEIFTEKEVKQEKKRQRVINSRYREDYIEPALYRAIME
* = called active by the depositor; ? = inconclusive; nt = no result given; [ ] = another dose, or the depositor's remark. Calls come from the whole dose curve; as a rule, active = well fitted curve in the direction sought with a large enough effect; inconclusive = small, poorly fitted or top-dose-only effect, or another doubt; inactive = no such curve, though single readings can be large; an effect the other way counts as inactive or inconclusive. Potency is the fitted concentration of half-maximal effect.

SMILES | BAZ2B inh | Sfp inh | L3MBTL1 inh | G9a block | HP1b binding inh | JMJD2A Tudor inh
O=C(O)CSCC(=O)c1ccccc1 | nt | -18% | -1% | -44%[59 µM] | 53% | -7%
COc1ccc(-n2c(CNC(=O)c3ccc(S(=O)(=O)N4CCCC4)cc3)n[nH]c2=S)cc1 | -7% | -2% | -2% | ? | 9% | 7.9µM*
O=C(Nc1cccc(NC(=O)c2cccs2)c1)c1ccco1 | 1% | 10% | nt | 13%[59 µM] | 31% | -17%
O=C(CNc1ccc2ccccc2c1)N/N=C/c1ccc(C(=O)O)cc1 | ? | -3% | -1% | ? | 21% | -19%
Cc1ccc(S(=O)(=O)NC(=O)NCCCCNC(=O)NS(=O)(=O)c2ccc(C)cc2)cc1 | 7% | 8% | nt | 7% | 76% | -8%[11.4 µM]
O=C(N/N=C/c1ccc[nH]1)c1cc2ccccc2cc1O | 40µM* | -12% | nt | 79µM* | -2% | ?
COCCN1C(=O)C(O)=C(C(C)=O)C1c1ccc(F)cc1 (centres undefined) | 79µM* | -28% | -5% | ? | 1% | 40µM*
CN(/N=C/c1ccc([N+](=O)[O-])o1)c1ccccc1 | 14µM* | 3% | -11% | 22µM* | 35µM* | 32µM*
N#CCC(=O)Nc1ccc(C(=O)OCC(=O)N2CCCC2=O)cc1 | -9% | nt | 37% | ? | 40% | 0%
Brc1cc2c(cc1C1Nc3ccccc3C3C=CCC31)OCO2 (centres undefined) | -34% | -7% | -15% | 42%[59 µM] | 19% | -23%
Cc1csc(N(C)C(=O)CSc2nnc(COc3cccc4ccccc34)o2)n1 | -6% | 1% | -15%[11.4 µM] | 10µM* | 40% | -16%
CN1CCN(c2nc3c(c(=O)[nH]c(=O)n3C)n2CCCSc2nnnn2-c2ccccc2)CC1 | -16% | 12% | 1% | 25µM* | 24% | -9%
Cc1cc(Cl)c2ccccc2n1 | 4% | 2% | 0% | -8%[59 µM] | 42% | 0%
CC(C)C(=O)NC(=S)/C=C1/N(C)c2ccccc2C1(C)C | 32µM* | ? | -13% | 40µM* | 50µM* | 40µM*
COc1cccc(C(=O)Nc2nc3nc(C)c(C)c(=O)n3[nH]2)c1 | ? | nt | nt | ? | 19% | 89µM*
C/C(=N\N=c1/sc2ccccc2n1C)c1ccc(N2CCOCC2)cc1 | -35% | -6% | -26% | 7.9µM* | -19% | -24%
COC(=O)c1sc(NC(=S)NC(=O)c2cccc(Br)c2)nc1C | 6% | -15% | -8% | 33% | 21% | 1%
Cc1cc(C)n(CCc2nc3c4ccccc4nc(N4CCN(c5ccccc5)CC4)n3n2)n1 | -1% | nt | nt | 9%[59 µM] | 2% | -31%
O=C1CN(CC(=O)Nc2ccc(SC(F)F)cc2)CCN1 | -4% | 4% | 8% | -11% | 76% | -6%
COc1cccc(-n2cc(C(=O)NCc3ccccc3OC)c3ccccc3c2=O)c1 | -3% | nt | nt | -1%[59 µM] | 38% | -15%
Cc1nc2c3cc(F)ccc3n(Cc3ccccc3F)c2s1 | 50µM* | 18µM* | -2% | -26%[59 µM] | -22% | 23%
N#Cc1c(Sc2ncc(C(F)(F)F)cc2Cl)nsc1C/C=N\OCc1c(F)cccc1Cl | 40µM* | 5% | nt | 10µM* | -23% | ?
CCOC(=O)c1cnc2nc(C)nn2c1N | -34% | 12% | -2% | 28µM* | 29% | -8%
COC1=C(Nc2ccccc2OC)C(=O)c2ccccc2C1=O | 8.9µM* | -18% | 20µM* | -161%[59 µM] | 35µM* | 45µM*
CC(=O)c1c(C)oc2ccc(N(C(=O)c3ccncc3)S(=O)(=O)c3ccc(C)cc3C)cc12 | -22% | nt | nt | ? | 28% | -17%
SMILES | BAZ2B inh | Sfp inh | L3MBTL1 inh | G9a block | HP1b binding inh | JMJD2A Tudor inh
Brc1ccc(CN2CCN(c3ccccc3)CC2)o1 | 56µM* | -25% | -1% | ? | ? | 3.2µM*
CCCCCCC1(C)NC(=S)N(c2ccccc2)N1 (centres undefined) | nt | ? | nt | 14µM* | ? | ?
Cc1cccc(C(=O)Nc2nc3c(s2)CCCC3)c1 | -26% | nt | nt | -31%[59 µM] | 30% | -33%
Cc1ccc(C(=O)CC(SCC(=O)O)c2ccc([N+](=O)[O-])cc2)cc1 (centres undefined) | ? | -16% | -9% | 25µM* | 50µM* | ?
CC1(C)Cc2c(cnn2-c2cccc(F)c2)C(NC(=O)c2ccc[n+]([O-])c2)C1 (centres undefined) | 0% | 8% | nt | nt | 17% | -2%
COc1c2c(cc3c1C(CC(O)Cc1ccccc1)N(C)CC3)OCO2 (centres undefined) | ? | -3% | nt | ? | 1% | -33%
CCOc1ccc(-c2nonc2NC(=O)c2oc3ccc(Br)cc3c2C)cc1 | 3% | nt | nt | 24%[59 µM] | 70% | -7%
C=CCSc1nnc(-c2cc3c(-c4ccccc4)nn(C)c3s2)n1C | -12% | -14% | -4% | 0%[59 µM] | 33% | -10%
COc1ccc(N2CCN(CC(O)COC(c3ccccc3)c3ccccc3)CC2)cc1 (centres undefined) | 45µM* | 2% | nt | 40µM* | ? | 45µM*
CCN1CCCC1CNCc1ccccc1OCc1ccc(F)cc1 (centres undefined) | -31% | -1% | nt | 56µM* | 30% | -31%
Cc1ccc(/C=C/C(=O)Nc2cc(S(N)(=O)=O)ccc2O)cc1 | -31% | 28µM* | 6% | 8.9µM* | ? | -24%
CCOc1cc(/C=C2\SC(=O)N=C2N)ccc1O | 4% | -1% | -5% | -20%[59 µM] | 23% | -13%
COCCn1c(C)cc(O)c(C(c2ccccc2Cl)N2CCN(c3ccccc3)CC2)c1=O (centres undefined) | 17% | nt | nt | 51%[59 µM] | 36%[57 µM] | -17%
C=CCn1c(NC(=O)CC)c(C(=O)OCC)sc1=S | ? | -15% | nt | 45µM* | -1% | -3%[57.1 µM]
COc1ccc2[nH]c(=O)c(CN(CC3CCCO3)C(=S)Nc3cccc(C)c3)cc2c1 (centres undefined) | -5% | 56µM* | 17% | nt | 8% | -28%
COc1cccc(NC(=O)Cn2cc(C(=O)C3CCCCC3)c3ccccc32)c1 | -2% | nt | nt | -1%[59 µM] | 43% | -12%
O=C(CN(C(=O)CCC(=O)Nc1ccccn1)c1ccc(F)cc1)NCc1ccco1 | -15% | 6% | nt | 1% | 27% | -9%
Oc1ccc(Nc2nc(N3CCCC3)c3ccccc3n2)cc1 | ? | -20% | -15% | 40µM* | -48% | 56µM*

High-throughput results: PubChem, National Center for Advancing Translational Sciences (NCATS)
